Assay outcomes as filed in PubChem BioAssay.
An excerpt weighted towards active compounds, which were near 7.8% of everything screened.
LASV entry inh – qHTS for Inhibitors of binding or entry into cells for Lassa Virus; Lassa virus pseudotype entry inhibition, cell reporter; Potency, µM (titrated, usually from 37.9 µM), without a hit: top-dose activity change, negative = inhibition, usual class: inhibitors; actives 1.2% (n = 300,000); calls by dose curve; tested in HEK293 cells; further: potency means the concentration at half of the fitted maximal effect; nearly all actives have a fitted effect of over 50% in size
VACV Venus inh – qHTS for Stage-Specific Inhibitors of Vaccinia Orthopoxvirus: Venus Reporter Primary qHTS. actives 0.46% (n = 330,000). AID 720580, 2013. Potency, µM (titrated, usually from 36.5 µM), without a hit: at the highest dose activity change, negative = inhibition, actives largely listed as inhibitors. Vaccinia virus Venus reporter expression, fluorescence; calls by dose curve; tested in A549 cells; further: potency means the concentration at half of the fitted maximal effect; nearly all actives have a fitted effect of over 30% in size
HCMV antiviral – qHTS Assay for inhibitors of the human cytomegalovirus (HCMV); actives 4.5% (n = 410,000); AID 1259415, 2018; HFF cells, HCMV-luciferase reporter, 72 h; hits give low values; activity change, negative = inhibition, % at 57.5 µM; in the data active means activity change below about -60%; inconclusive means no clear call, values can overlap the other calls; inactive means above about -39%
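Luciferase read-out from HCMV-luciferase-infected HFFs (MOI 1 PFU/cell) 72 h post infection at 37C; compounds added after 16 h cell attachment; activity normalized between buffer-only basal and Salinomycin (10uM) inhibitor controls.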
Marburg entry inh – qHTS for inhibitors of binding or entry into cells for Marburg Virus; Marburg virus pseudotyped entry inhibition, cell reporter; Potency, µM (titrated, usually from 37.8 µM), for the others: at the top dose activity change, negative = inhibition, actives largely listed as inhibitors; actives 1.8% (n = 300,000); AID 540276, 2011; calls by dose curve; tested in HEK293 cells; further: potency means the concentration at half of the fitted maximal effect
HCV inh – qHTS Assay for Inhibitors of Hepatitis C Virus (HCV). Huh7.5.1 HCVcc-Cre infection, luciferase reporter, 44 h. Potency, µM (highest dose often 41.8 µM), for the others: top-dose activity change, negative = inhibition, usual class: inhibitors. actives 3.4% (n = 340,000). AID 651820, 2012; active means well fitted inhibition curve with a large enough effect; inconclusive means small, poorly fitted or top-dose-only effect, or another doubt; inactive means no such curve, though single readings can be large or run the other way; further: potency means the concentration at half of the fitted maximal effect
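Whole-lifecycle infectious HCVcc-Cre system; cells 1,000/well, compound then virus (~0.5 moi) added 4 h after plating, 44 h culture. Luciferase read 15 sec following 15 min substrate incubation, room temp.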
Vaccinia mCherry – qHTS for Stage-Specific Inhibitors of Vaccinia Orthopoxvirus: mCherry Reporter Primary qHTS | AID 720579, 2013 | Vaccinia virus mCherry reporter infection, fluorescence | actives 0.63% (n = 310,000) | Potency, µM (top dose mostly 36.5 µM), inactives show at the top dose activity change, negative = inhibition, actives largely listed as inhibitors; calls by dose curve; tested in A549 cells; further: potency means the concentration at half of the fitted maximal effect; nearly all actives have a fitted effect of over 35% in size
* hit, by the source's call; i = inactive; ? = inconclusive; . = no result given; ! = not active in a repeat; [ ] = remark or other dose. On the % scale 0 is the no-effect control and ±100 the full control effect.

SMILES	LASV entry inh	VACV Venus inh	HCMV antiviral	Marburg entry inh	HCV inh	Vaccinia mCherry
CCOC(=O)c1nn2c(C(F)(F)F)cc(-c3ccc(C)cc3)nc2c1Cl	2.6%[46.1 µM]	1.7%	22.0	.	.	-13.0%
COC(=O)[C@H](C)N(Cc1ccc(Cl)c(Cl)c1)S(=O)(=O)CCN1CCCC1	.	?	-16.4	.	?	?
CCN(CC)S(=O)(=O)c1cc(NC(=O)CCc2c(C)noc2C)ccc1C	-15.0%[46.1 µM]	-11.5%	16.1	?	?	i
COc1cc2nc(N3CCOCC3)nc(NC(C)C)c2cc1OC	.	-20.6%	.	.	.	-22.6%
Cc1cc(C)c(S(C)(=O)=O)c(S(=O)(=O)c2ccc(Cl)cc2)n1	-0.8%	-25.5%	-98.0*	-11.1%	15.8%	-11.0%[1.46 µM]
O=C(NN1CCOCC1)c1cc(-c2ccc(Br)cc2)nc2ccccc12	0.5%	-1.2%	-60.2*	12.5%	11.5%	-5.9%
CC(=O)N1CCCC1c1nc2ccccc2n1Cc1ccccc1C (stereo not drawn)	?	-9.3%[7.34 µM]	17.4	?	.	-11.5%[7.34 µM]
Cc1ccccc1NS(=O)(=O)c1cc(C(=O)Nc2cccnc2)ccc1C	-20.9%	-14.1%	-35.5	?	31.6µM*	-25.6%
Cc1ccc(S(=O)(=O)c2cnc(SCC(=O)Nc3ccccc3C(F)(F)F)[nH]c2=O)cc1C	.	10.2%	15.0	0.2%[46.1 µM]	.	4.6%
CC(CNC(=O)CCCn1c(=O)c2cccn2c2cccnc21)c1ccccc1 (stereo not drawn)	3.5%[46.1 µM]	-4.9%	-69.2*!	.	.	-12.6%
Cc1ccc(C)c(CS(=O)(=O)c2cn(CC(=O)N(C(C)C)C(C)C)c3ccccc23)c1	-1.1%[46.1 µM]	-6.3%	26.2	.	.	-2.7%
CCOc1ccc(NC(=O)CC2C(=O)N(c3cccc(C)c3)C(=O)N2CCC2=CCCCC2)cc1 (stereo not drawn)	?	-13.0%	1.2	?	.	i
CN(c1ccccc1)S(=O)(=O)c1cccc(C(=O)Nc2nccs2)c1	.	-25.3%	?	.	11.3%	5.7%
Cc1ccc(S(=O)(=O)N2CCN(CCc3ccccc3)CC2)c(C)c1	-5.3%	?	-64.9*	?	?	?
O=C(CSC1=NCCS1)Nc1nc2c(s1)CCCC2	23.7%	.	-73.0*	24.2%	?	.
O=C(Oc1c(CN2CCOCC2)cc(Cl)c2cccnc12)c1ccccc1Br	.	.	-67.2*	.	?	.
CCc1c(C)sc(NC(=O)c2cc(-c3cc(OC)ccc3OC)on2)c1C#N	-14.4%	.	-67.8*	?	?	.
Cc1cccc(Cn2c(C)c(CNC3CCCCCC3)c(C(=O)O)c2C)c1	-9.4%[46.1 µM]	-0.5%	-11.7	-12.1%[46.1 µM]	.	-7.1%
Cc1ccc(C)c(NC(=S)N2CCN(S(C)(=O)=O)CC2)c1	13.1%[46.1 µM]	-9.5%	-8.4	1.5%[46.1 µM]	13.5%	-3.3%
CCOc1cc(NS(=O)(=O)CC)c(OCC)cc1NC(=O)c1ccco1	1.4%	.	-77.4*	?	?	.
Fc1ccccc1CNc1nc(NCC2CC2)nc2ccsc12	.	-14.3%	-86.7*	.	.	i
Fc1cccc(-c2cc3nc4c(c(N5CCOCC5)n3n2)CCCC4)c1	-3.5%	-6.1%	66.3	?	3.55µM*	i
Cc1ccc(C)c(CN2C[C@H](Sc3ccccn3)C[C@H]2C(=O)Nc2ccc3sc(C)nc3c2)c1	.	0.5%	.	.	.	i
Cc1ccc(-c2csc3ncnc(NCCC(=O)O)c23)cc1	26.5%[46.1 µM]	-11.3%	-21.8	12.9%[46.1 µM]	6.0%	i
COCCN1C(=O)COCc2cc(-c3ccc4c(c3)OCO4)ccc21	.	.	25.6	.	.	.
SMILES	LASV entry inh	VACV Venus inh	HCMV antiviral	Marburg entry inh	HCV inh	Vaccinia mCherry
Cc1ccc(NC(C(=O)c2ccccc2)c2ccccc2)cc1 (stereo not drawn)	?	-6.7%	-99.5*	?	-1.5%	?
CCCS(=O)(=O)c1ncc(Cl)c(C(=O)Nc2c(C(=O)Nc3ccccc3)oc3ccccc23)n1	?	-11.4%	-31.2	-15.2%[46.1 µM]	.	-13.3%
O=C(NCCCN1CCOCC1)c1ccc(Sc2cccc(Cl)c2)c([N+](=O)[O-])c1	?	-18.1%	?	2.1%	11.2µM*	?
O=C(CCNC(=O)c1ccccc1Cl)Nc1nc(-c2ccc(F)cc2)cs1	?	-19.1%	-80.5*	-27.7%	-6.6%	-25.7%
Cc1cc(C)n(C[C@@H]2CC(=O)N(c3cc(Cl)cc(Cl)c3)C2=O)n1	.	.	.	4.2%	.	.
COc1ccc(CC(=O)Nc2nc3c(s2)CCCC3)cc1	3.98µM*	-4.8%	-37.0	2.51µM*	.	-6.6%
CCN(CC)C(=O)CSc1nc2cc3c(cc2c(=O)n1CCCCCC(=O)NCCc1ccc(OC)c(OC)c1)OCO3	15.9%[46.1 µM]	-14.3%	-82.5*	.	.	-18.4%
CN(C(=O)CSc1nc2c(c(=O)[nH]1)CCCC2)c1ccccc1	11.0%[46.1 µM]	-1.6%	11.1	-0.4%[46.1 µM]	.	-9.3%
COC(=O)Cn1c(=O)c2cccn2c2cccnc21	4.5%[46.1 µM]	-2.8%	-30.0	12.5%[46.1 µM]	.	-3.8%
N#C[C@H](c1ccccc1)C1CCN(S(=O)(=O)CCCCl)CC1	.	.	-20.0	.	.	.
CCCCNC(=S)N1CCn2cccc2C1c1ccc(F)cc1 (stereo not drawn)	12.6µM*	-3.1%	94.5	6.31µM*	-13.7%	-26.6%
CC(C)(C)NC(=S)N/N=C/c1cccnc1	?	-7.8%[7.34 µM]	-65.4*	6.4%[46.1 µM]	9.6%	i[7.34 µM]
O=C(CCl)N(C/C=C/c1ccccc1)c1ccc2c(c1)OCCO2	?	-25.3%	58.1	16.9%[46.1 µM]	2.24µM*	-6.4%
Cc1ccc2[nH]c3c(c2c1)CN(C(=O)CN1C[C@@H](C)O[C@@H](C)C1)CC3	.	.	.	6.5%	.	.
CCC(C)N(C(=O)CSc1nc(-c2cccs2)nc2ccccc12)C1CCS(=O)(=O)C1 (stereo not drawn)	?	-21.3%	-28.1	?	?	i
CCOc1cc(NC(=O)c2cccs2)c(OCC)cc1NC(=O)c1ccco1	-0.1%	-14.2%	31.0	-5.1%	-22.7%	.
Cc1ccc(-c2cc3ccccc3nc2N2CCOCC2)cc1	18.5%[46.1 µM]	-6.3%	-28.6	18.6%[46.1 µM]	10µM*	i
